# Unmarked numbers belong to inactive results.
# Key:
# Assay in all cases: log2 ratio of Biotin-Ahx-Ub-VS probe labelling (fragment/DMSO); higher = less target engagement (more negative = stronger competition), active = hit call of the paper (q ≤ 0.05, log2 ratio ≤ -1)
# Conditions in all cases: compound concentration: 200 uM; treatment time: 3 h
# OTUD6B = biological target: T1, OTUD6B (UniProt Q8N6M0)
# T1 sequence (whole entry): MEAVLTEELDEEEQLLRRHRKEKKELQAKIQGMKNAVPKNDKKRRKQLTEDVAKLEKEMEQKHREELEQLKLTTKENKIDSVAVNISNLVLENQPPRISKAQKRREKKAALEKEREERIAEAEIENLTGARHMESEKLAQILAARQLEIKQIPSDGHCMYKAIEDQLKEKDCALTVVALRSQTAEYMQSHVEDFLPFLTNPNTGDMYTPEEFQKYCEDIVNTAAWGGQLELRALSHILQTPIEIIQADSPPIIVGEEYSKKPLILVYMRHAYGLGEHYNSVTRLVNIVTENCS
# In short: (§1)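 HEK293T lysate (495 µg per sample, in Tris/CHAPS/IGEPAL buffer with protease inhibitors) was exposed in triplicate for 3 h to fragment at 200 µM or to vehicle, then to Biotin-Ahx-Ub-VS at 0.5 µM final for 1 h. Labelled DUBs were enriched on NeutrAvidin, digested with LysC and trypsin, and analysed by diaPASEF LC-MS/MS. Spectronaut label-free quantities were normalised to the global median, and values are average log2 ratios of fragment over vehicle from an unpaired t-test. Only proteins with ≥2 unique peptides were used.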
# OTUD7B = biological target: T2, OTUD7B (UniProt Q6GQQ9)
# T2 sequence (whole entry): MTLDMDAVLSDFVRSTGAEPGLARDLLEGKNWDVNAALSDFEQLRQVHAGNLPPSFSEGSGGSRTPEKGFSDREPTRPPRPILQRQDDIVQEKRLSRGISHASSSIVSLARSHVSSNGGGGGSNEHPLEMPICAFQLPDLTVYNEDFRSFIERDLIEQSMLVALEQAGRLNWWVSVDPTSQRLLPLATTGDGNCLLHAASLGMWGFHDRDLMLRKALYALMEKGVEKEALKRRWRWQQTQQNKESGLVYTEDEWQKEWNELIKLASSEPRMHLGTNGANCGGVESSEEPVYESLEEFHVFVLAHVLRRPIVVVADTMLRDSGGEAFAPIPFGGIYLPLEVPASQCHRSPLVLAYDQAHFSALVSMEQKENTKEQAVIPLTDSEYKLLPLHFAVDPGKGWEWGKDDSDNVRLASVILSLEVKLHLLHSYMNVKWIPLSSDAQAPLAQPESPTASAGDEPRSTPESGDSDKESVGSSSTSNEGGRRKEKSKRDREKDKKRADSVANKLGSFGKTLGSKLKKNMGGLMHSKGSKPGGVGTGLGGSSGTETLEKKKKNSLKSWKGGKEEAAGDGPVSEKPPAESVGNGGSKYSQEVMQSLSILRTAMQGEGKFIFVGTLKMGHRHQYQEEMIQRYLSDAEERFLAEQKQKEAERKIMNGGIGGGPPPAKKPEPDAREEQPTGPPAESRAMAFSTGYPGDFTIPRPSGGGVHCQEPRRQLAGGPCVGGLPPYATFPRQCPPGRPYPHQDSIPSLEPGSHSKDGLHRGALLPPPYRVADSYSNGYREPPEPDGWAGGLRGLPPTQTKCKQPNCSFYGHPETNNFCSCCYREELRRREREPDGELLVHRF
# In short: as §1
# PRPF8 = PRPF8 (UniProt Q6P2Q9)
# In short: as §1
# PSMD7 = biological target: T3, PSMD7 (UniProt P51665)
# T3 sequence (whole entry): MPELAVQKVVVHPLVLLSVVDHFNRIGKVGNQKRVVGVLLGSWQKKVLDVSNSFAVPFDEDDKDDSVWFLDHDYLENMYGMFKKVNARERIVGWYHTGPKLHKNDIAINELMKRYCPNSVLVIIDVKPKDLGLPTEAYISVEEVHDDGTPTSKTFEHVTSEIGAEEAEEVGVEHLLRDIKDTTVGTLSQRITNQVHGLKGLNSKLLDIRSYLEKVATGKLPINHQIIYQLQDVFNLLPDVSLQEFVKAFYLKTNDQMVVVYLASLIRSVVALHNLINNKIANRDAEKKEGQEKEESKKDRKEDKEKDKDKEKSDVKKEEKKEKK
# In short: as §1
# UCHL1 = UCHL1 (UniProt P09936)
# In short: as §1
# UCHL3 = biological target: T4, UCHL3 (UniProt P15374)
# T4 sequence (whole entry): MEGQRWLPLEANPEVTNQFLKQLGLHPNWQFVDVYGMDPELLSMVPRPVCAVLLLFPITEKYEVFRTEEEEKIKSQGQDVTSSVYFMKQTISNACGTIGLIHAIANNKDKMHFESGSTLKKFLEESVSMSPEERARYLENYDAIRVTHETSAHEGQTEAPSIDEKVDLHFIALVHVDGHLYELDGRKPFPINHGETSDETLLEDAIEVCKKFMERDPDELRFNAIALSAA
# In short: as §1
# UCHL5 = biological target: T5, UCHL5 (UniProt Q9Y5K5)
# T5 sequence (whole entry): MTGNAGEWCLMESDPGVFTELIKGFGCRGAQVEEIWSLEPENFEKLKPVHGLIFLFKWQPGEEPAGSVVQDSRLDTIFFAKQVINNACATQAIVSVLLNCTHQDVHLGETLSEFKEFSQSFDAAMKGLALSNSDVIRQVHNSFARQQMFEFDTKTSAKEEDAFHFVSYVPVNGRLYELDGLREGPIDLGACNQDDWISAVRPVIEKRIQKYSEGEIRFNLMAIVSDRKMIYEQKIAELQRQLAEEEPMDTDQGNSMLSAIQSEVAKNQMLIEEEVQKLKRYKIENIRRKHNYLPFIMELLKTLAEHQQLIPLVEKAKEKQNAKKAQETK
# In short: as §1
# USP10 = USP10 (UniProt Q14694)
# In short: as §1
# USP15 = biological target: T6, USP15 (UniProt Q9Y4E8)
# T6 sequence (whole entry): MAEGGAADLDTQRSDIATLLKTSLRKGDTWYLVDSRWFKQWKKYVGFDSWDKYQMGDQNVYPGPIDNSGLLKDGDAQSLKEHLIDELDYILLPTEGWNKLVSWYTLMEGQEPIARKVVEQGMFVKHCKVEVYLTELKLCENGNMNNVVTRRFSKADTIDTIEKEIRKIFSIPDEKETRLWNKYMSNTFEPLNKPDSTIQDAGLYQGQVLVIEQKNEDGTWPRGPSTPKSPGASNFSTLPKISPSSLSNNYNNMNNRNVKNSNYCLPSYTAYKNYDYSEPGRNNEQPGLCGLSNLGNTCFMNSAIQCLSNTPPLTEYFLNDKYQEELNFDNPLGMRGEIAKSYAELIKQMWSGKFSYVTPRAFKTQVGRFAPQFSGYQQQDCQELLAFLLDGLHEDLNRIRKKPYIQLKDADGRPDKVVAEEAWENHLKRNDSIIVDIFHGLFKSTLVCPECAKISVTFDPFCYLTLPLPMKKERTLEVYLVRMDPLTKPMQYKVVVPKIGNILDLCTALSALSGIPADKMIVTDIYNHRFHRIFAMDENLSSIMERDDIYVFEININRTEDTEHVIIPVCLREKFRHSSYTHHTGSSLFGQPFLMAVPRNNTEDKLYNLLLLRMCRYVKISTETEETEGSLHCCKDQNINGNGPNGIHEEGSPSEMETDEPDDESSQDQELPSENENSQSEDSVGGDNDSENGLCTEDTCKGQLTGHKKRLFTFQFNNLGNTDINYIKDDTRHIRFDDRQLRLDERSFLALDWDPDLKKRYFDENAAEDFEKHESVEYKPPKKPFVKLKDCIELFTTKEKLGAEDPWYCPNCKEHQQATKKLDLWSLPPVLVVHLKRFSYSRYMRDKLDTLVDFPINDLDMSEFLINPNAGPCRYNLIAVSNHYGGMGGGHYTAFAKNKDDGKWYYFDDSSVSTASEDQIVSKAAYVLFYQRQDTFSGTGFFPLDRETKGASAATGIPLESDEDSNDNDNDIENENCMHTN
# In short: as §1
# USP16 = USP16 (UniProt Q9Y5T5)
# In short: as §1
# USP16, sequence (Q9Y5T5 whole entry, looked up): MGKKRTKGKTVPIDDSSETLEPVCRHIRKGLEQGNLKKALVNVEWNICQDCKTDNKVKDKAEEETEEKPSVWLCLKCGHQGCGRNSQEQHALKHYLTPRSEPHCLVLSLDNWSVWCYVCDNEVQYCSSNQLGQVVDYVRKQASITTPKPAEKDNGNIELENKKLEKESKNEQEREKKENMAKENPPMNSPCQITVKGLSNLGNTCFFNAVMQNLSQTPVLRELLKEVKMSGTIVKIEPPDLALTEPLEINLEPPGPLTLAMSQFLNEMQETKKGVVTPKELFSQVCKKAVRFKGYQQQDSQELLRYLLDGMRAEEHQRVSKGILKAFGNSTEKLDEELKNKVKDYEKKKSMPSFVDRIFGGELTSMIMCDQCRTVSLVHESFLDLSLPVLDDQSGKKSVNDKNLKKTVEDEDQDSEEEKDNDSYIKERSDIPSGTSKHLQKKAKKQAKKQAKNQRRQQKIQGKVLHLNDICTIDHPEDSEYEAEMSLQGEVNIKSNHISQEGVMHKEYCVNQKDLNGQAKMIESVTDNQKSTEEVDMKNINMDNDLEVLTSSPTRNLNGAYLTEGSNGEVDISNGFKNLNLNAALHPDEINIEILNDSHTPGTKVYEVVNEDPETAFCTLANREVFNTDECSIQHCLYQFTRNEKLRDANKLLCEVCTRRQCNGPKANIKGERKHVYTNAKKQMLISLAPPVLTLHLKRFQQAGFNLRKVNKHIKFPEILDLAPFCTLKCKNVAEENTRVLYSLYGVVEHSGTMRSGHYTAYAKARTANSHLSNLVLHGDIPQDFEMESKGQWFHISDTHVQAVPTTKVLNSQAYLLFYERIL
# UCHL1, sequence (P09936 whole entry, looked up): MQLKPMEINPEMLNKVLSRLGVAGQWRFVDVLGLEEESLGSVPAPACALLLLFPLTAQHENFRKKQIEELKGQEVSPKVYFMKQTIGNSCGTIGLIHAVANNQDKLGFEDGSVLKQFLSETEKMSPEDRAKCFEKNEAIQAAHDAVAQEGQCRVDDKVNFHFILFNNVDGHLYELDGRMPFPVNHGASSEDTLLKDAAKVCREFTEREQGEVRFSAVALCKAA
# USP10, sequence (Q14694 whole entry): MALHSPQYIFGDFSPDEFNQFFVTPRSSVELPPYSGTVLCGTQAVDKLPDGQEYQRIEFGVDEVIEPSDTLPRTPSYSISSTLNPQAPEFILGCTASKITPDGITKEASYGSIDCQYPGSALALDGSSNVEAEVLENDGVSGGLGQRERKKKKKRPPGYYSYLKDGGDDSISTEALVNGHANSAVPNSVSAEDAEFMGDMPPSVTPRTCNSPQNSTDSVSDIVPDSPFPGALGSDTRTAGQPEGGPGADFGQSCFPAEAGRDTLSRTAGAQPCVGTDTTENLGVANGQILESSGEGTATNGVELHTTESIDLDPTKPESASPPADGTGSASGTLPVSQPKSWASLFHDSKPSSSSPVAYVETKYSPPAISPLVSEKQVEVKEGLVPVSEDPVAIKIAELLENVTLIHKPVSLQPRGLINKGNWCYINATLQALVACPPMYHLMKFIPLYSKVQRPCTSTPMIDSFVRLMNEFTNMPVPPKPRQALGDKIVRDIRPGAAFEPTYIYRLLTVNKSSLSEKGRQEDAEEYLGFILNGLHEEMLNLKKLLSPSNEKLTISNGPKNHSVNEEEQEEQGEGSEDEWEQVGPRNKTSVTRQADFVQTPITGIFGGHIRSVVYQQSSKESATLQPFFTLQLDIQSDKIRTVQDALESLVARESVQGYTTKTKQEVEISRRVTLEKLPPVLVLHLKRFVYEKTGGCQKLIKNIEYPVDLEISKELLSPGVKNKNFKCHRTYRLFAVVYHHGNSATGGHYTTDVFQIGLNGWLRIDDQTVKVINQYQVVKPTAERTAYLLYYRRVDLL
structure (smiles),measurement,setting,value
COc1ccc(CN(C)C(=O)CCl)cc1,log2 ratio of Biotin-Ahx-Ub-VS probe labelling,OTUD6B,-0.199
same,log2 ratio of Biotin-Ahx-Ub-VS probe labelling,OTUD7B,-0.373
same,log2 ratio of Biotin-Ahx-Ub-VS probe labelling,PRPF8,0.0533
same,log2 ratio of Biotin-Ahx-Ub-VS probe labelling,PSMD7,-0.411
same,log2 ratio of Biotin-Ahx-Ub-VS probe labelling,UCHL1,-1.22 (active)
same,log2 ratio of Biotin-Ahx-Ub-VS probe labelling,UCHL3,0.249
same,log2 ratio of Biotin-Ahx-Ub-VS probe labelling,UCHL5,-0.235
same,log2 ratio of Biotin-Ahx-Ub-VS probe labelling,USP10,-0.213
same,log2 ratio of Biotin-Ahx-Ub-VS probe labelling,USP15,-0.112
same,log2 ratio of Biotin-Ahx-Ub-VS probe labelling,USP16,0.163
